Screening results deposited in PubChem by National Center for Advancing Translational Sciences (NCATS).
Shown is part of a subset that was picked to be rich in hits.
RECQ1 inh: RECQ1 (human) helicase inhibition | P46063 | hit rate 0.54% among 240,000 | RECQ1 DNA unwinding, red fluorescence kinetic read | Potency, µM (top dose mostly 57.3 µM), for the others: at the highest dose activity, negative = inhibition, most hits filed as inhibitors | AID 2549;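 note: plate controls were vehicle for no effect and no enzyme for full effect; nearly all actives have a fitted effect of over 30% in size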
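RECQ1T1 50 nM; forked duplex (20 bp + 30-nt ss tails) 200 nM, ATP 2 mM final; pH 8.0, 2 mM MgCl2, 2.5 ug/ml poly(dI-dC); 15 min compound preincubation; discontinuous kinetic read over 2 h at RT.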
JMJD2E inh: blocks human JMJD2E demethylase activity; JMJD2E catalytic domain, FDH-coupled NADH fluorescence (FDH is formaldehyde dehydrogenase); hit rate 1.6% among 230,000; Potency, µM (titrated, usually from 57.1 µM), without a hit: at the top dose activity change, negative = inhibition, hits mostly inhibitors; active = well fitted inhibition curve with a large enough effect, not every such curve was filed as active; inconclusive = small, poorly fitted or top-dose-only effect, or another doubt; inactive = no such curve, though single readings can be large or run the other way;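 note: 0% = wells with enzyme and -100% = buffer wells without enzyme; nearly all actives have a fitted effect of over 50% in size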
L3MBTL1 inh-1: blocks human L3MBTL1; AlphaScreen L3MBTL1–H3K9me1 peptide binding; Potency, µM (doses to about 57.1 µM), without a hit: at the highest dose activity, negative = inhibition, hits mostly inhibitors; AID 485360; Q9Y468; hit rate 0.66% among 230,000; note: % is set by controls: 0 for no effect and ±100 for the full control effect; nearly all actives have a fitted effect of over 60% in size
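Displacement of a biotinylated histone H3(1-15) peptide monomethylated at Lys9 (75 nM) from L3MBTL1 (50 nM) was measured by AlphaScreen after a 30 min room-temperature compound incubation; cefsulodin titration served as intraplate control.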
BLM inh: Bloom syndrome helicase (human) inhibition; Potency, µM (top dose mostly 56.1 µM), for the others: at the highest dose activity change, negative = inhibition, usual class: inhibitors; P54132; hit rate 0.2% among 350,000; recombinant BLM DNA unwinding, fluorescence dequenching;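 note: plate controls were vehicle for no effect and no enzyme for full effect; nearly all actives have a fitted effect of over 35% in size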
Target sequence (P54132 whole entry, looked up): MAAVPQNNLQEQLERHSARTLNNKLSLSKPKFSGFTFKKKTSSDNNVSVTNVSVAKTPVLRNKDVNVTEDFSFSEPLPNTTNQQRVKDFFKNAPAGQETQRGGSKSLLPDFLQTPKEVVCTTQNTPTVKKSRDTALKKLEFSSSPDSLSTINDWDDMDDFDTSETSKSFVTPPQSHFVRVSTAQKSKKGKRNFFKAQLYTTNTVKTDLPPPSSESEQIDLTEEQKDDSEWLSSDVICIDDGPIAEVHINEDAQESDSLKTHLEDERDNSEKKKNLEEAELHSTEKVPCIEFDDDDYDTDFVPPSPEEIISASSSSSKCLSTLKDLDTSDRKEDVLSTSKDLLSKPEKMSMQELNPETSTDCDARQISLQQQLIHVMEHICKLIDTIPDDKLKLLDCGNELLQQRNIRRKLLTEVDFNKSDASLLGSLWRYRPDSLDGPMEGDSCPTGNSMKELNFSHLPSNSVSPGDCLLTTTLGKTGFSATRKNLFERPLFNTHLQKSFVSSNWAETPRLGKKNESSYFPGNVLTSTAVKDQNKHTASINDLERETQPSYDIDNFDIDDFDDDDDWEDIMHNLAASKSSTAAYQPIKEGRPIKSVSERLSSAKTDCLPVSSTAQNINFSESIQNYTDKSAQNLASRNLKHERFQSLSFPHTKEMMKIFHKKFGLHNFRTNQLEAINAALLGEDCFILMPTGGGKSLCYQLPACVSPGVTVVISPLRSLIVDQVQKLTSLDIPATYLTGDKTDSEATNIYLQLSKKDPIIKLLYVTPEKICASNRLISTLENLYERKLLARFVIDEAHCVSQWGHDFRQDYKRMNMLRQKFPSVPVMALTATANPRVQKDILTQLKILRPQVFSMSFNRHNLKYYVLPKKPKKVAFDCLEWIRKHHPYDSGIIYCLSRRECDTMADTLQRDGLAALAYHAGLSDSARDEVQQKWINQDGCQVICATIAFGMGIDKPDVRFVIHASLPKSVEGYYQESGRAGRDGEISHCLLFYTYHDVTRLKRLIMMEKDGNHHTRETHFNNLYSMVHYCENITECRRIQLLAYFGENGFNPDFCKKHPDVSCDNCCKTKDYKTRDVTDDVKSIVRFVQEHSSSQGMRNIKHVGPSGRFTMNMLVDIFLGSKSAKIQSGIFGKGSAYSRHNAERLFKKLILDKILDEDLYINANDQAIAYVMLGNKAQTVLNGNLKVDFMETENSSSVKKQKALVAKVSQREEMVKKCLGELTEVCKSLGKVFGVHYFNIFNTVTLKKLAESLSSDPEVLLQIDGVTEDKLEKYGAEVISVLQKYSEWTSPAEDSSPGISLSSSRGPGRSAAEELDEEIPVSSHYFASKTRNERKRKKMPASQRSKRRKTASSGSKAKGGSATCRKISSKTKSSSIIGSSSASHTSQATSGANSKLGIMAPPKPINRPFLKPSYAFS
APE1 inh: APE1 (human) endonuclease inhibition; P27695; AID 2517; Potency, µM (top dose mostly 65.8 µM), without a hit: at the top dose activity change, negative = inhibition, hits mostly inhibitors; recombinant APE1, TAMRA/BHQ-2 abasic DNA cleavage fluorescence; hit rate 0.35% among 350,000;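 note: plate controls were vehicle for no effect and reference inhibitor for full effect; nearly all actives have a fitted effect of over 55% in size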
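Compound pre-exposure to 0.75 nM APE1, 15 min at ambient temperature. Reaction initiated with 50 nM TAMRA/BHQ-2 THF substrate, read immediately in kinetic mode, 525 nm excitation, 598 nm emission.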
L3MBTL1 inh-2: blocks human L3MBTL1 methyl-lysine binding | shares compounds with L3MBTL1 inh-1 | L3MBTL1 methyl-lysine binding inhibition, biochemical qHTS | Potency, µM, most hits filed as inhibitors | hit rate 91% among 500 | AID 540279; note: nearly all actives have a fitted effect of over 70% in size
L3MBTL1 ctr: interferes with AlphaScreen signal in L3MBTL1 counterscreen; shares compounds with L3MBTL1 inh-1; AlphaScreen counterscreen, signal inhibition; Potency, µM (highest dose often 57.1 µM), without a hit: top-dose activity change, negative = inhibition, usual class: inhibitors; 500 tested, under 10 active; AID 602224; note: 0% is about no effect
* hit, by the source's call; i = inactive; u = inconclusive; x = no result given; [ ] = another dose, or the depositor's remark. Unless noted, calls come from the whole dose curve; as a rule, active = well fitted curve in the direction sought with a large enough effect; inconclusive = small, poorly fitted or top-dose-only effect, or another doubt; inactive = no such curve, though single readings can be large; an effect the other way counts as inactive or inconclusive. Potency is the fitted concentration of half-maximal effect.

SMILES | RECQ1 inh | JMJD2E inh | L3MBTL1 inh-1 | BLM inh | APE1 inh | L3MBTL1 inh-2 | L3MBTL1 ctr
O=C(NC1CC1)C1CCN(S(=O)(=O)c2cc([N+](=O)[O-])ccc2Cl)CC1 | x | x | 7.9µM* | x | u | 3* | 7%
CCOC(=O)Cc1c(C)nc2c(-c3ccc(Cl)cc3)c(C)[nH]n2c1=O | i | u | 11% | 1% | -3% | x | x
CC(=O)c1ccc(NC(=O)Nc2ccc(S(=O)(=O)N3CCCC3)cc2)cc1 | x | x | x | 0% | -3% | x | x
CC(=O)NC1=NN(C(C)=O)C(C)(CC(=O)OC(C)(C)C)S1 (centres undefined) | 0% | 0% | 13% | -3% | 6% | x | x
CCNc1nc(NCC)n2c(SCC(=O)Nc3ccc(F)cc3)nnc2n1 | x | x | 28µM* | x | 12µM* | u | 18%
CC(=O)c1ccc(NC(=O)CC2Nc3cccc4cccc(c34)NC2=O)cc1 (centres undefined) | i | u | 3.5µM* | u | -4% | 27* | u
NS(=O)(=O)c1ccc(CCNC(=O)CNCCc2ccc(C(F)(F)F)cc2)cc1 | x | x | x | 0% | 1% | x | x
CCOC(=O)CSc1nc(-c2ccccn2)ncc1OC | -17% | 4% | 22µM* | 1% | -11% | 27* | 34%
O=c1nc(/C=C/c2ccc(O)c(O)c2)oc2ccccc12 | 1% | 13µM* | 28µM* | 21% | u | 1.9* | -2%
Cc1ccc(C)c(NC(=O)Cn2nnc(C(=O)NCc3ccccc3Cl)c2N)c1 | x | x | x | -4% | x | x | x
N=C1/C(=C\c2ccc(-c3cccc(Cl)c3)o2)C(=O)N=C2SC=C(c3ccccc3)N12 | -16% | -2% | 35µM* | u | 2% | 27* | u
COc1cnc(-c2ccccn2)nc1Oc1ccccc1 | 2% | 11% | 32µM* | 3% | 2% | 21* | 40%
CCN(CC)S(=O)(=O)c1ccc(N2CCOCC2)c(NC(=O)c2ccc3ccccc3c2)c1 | -3% | u | -4% | -1% | -4% | x | x
Nc1c(C(=O)OCC(=O)Nc2cccc([N+](=O)[O-])c2)[nH]c(=O)[nH]c1=O | x | x | 32µM* | x | u | 24* | 8%
Cc1ccc2c(c1)N(S(=O)(=O)c1cc(-c3onc(C)c3C)ccc1C)CCO2 | x | x | x | -10% | -12% | x | x
Fc1c(F)c(F)c(/C=N/NC(=S)Nc2cccnc2)c(F)c1F | i | 1% | -15% | -16% | -1% | x | x
CSc1nnc(-c2ccccc2)c(-c2ccccc2)n1 | i | 1% | 1% | -11% | -11% | x | x
Cc1ccc(N(C(=O)Cn2nnc3ccccc32)C(C(=O)NCc2ccco2)c2ccc(C)o2)cc1 (centres undefined) | 1% | -3% | 1% | -4% | -3% | x | x
CCCC[N+](C)(C)CCC(=O)NC(C)(C)CS(=O)(=O)[O-] | -9% | 5% | 20µM* | 1% | 1% | 21* | -1%
COc1cc(C2CC(c3ccccc3)=NN2c2ccccc2)ccc1OCC(=O)O (centres undefined) | x | x | x | -1% | -15% | x | x
CCC(=O)NC(c1ccc(C)cc1)c1ccc2cccnc2c1O (centres undefined) | x | x | u | 1% | -11% | x | x
CC(=O)Oc1cc(C(=O)OCC(=O)N2CCc3ccccc3C2)cc(OC(C)=O)c1OC(C)=O | x | x | 8.9µM* | x | 5.3µM* | 3* | 3%
Cc1ccc2c(CC(=O)OCC(=O)N(CC(C)C)c3c(N)n(Cc4ccccc4)c(=O)[nH]c3=O)coc2c1 | x | x | 32µM* | x | -28% | 21* | 9%
COc1ccc(/C=C/C(=O)c2sc(-c3ccc(Cl)cc3)nc2C)cc1 | -6% | 11% | -11% | -1% | -3% | x | x
NC(=S)Nn1c(-c2ccccc2)nc2ccccc2c1=O | -2% | 11% | -1% | 2% | 18% | x | x
SMILES | RECQ1 inh | JMJD2E inh | L3MBTL1 inh-1 | BLM inh | APE1 inh | L3MBTL1 inh-2 | L3MBTL1 ctr
CCc1ccc(CNC(=O)CCc2nnc(CCc3ccc(OC)cc3)o2)nc1 | 23% | -14% | -8% | -2% | 0% | x | x
Cc1ccc(N=C2NC(=O)/C(=C\c3ccco3)S2)cc1 | -18% | -8% | 20µM* | -26% | u | 27* | -7%
CCCOCc1cc(CN2CCN(c3cccc(Cl)c3)CC2)c(O)c2ncccc12 | x | x | x | -7% | x | x | x
Cc1cc(C)cc(N(CC(=O)NCc2ccc(F)cc2)C(=O)CCC(=O)Nc2ccccn2)c1 | x | x | x | 0% | 8%[12.4 µM] | x | x
O=c1oc2ccccc2c(O)c1C=NCc1ccccn1 | 10% | 3% | 16µM* | 2% | 7% | 21* | 25%
COC(=O)\C(C(C)=O)=C(/C=C/C=C/N(C)C)N(C)C | -16% | -21% | 14µM* | 3% | u | 6.7* | 19%
Cc1nnc(N=c2ssnc2Cl)o1 | x | x | -4% | x | -6% | x | x
COC(=O)c1cccc(-n2c(CCC(=O)O)ccc2-c2ccc(OC)cc2)c1 | x | x | x | 0% | x | x | x
CCCCN(C(=O)c1cccc(-n2cccc2)c1)c1c(N)n(Cc2ccccc2)c(=O)[nH]c1=O | x | x | 20µM* | x | 2.7µM* | 4.2* | -29%
